From PubChem BioAssay
ELG1 genotoxic = genotoxicity induction in ELG1-luciferase HEK293T cells; HEK293T ELG1-luciferase reporter, luminescence, 16 h; Potency, µM (series often up to 46 µM), for the others: at the highest dose activity change, positive = activation, most hits filed as activators; hit rate 1.3% among 330,000; AID 504466; note: % of control where 0% means no effect; nearly all actives have a fitted effect of over 60% in size
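16 hr compound incubation (37 °C, 5% CO2) of HEK293T cells carrying luciferase-tagged ELG1; luciferase then measured by ONE-Glo luminescence after 30 min at RT.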
Rab9 promoter act = activates the Rab9 promoter. Huh7 Rab9 promoter-luciferase reporter, luminescence, 24 h. Potency, µM (highest dose often 9.22 µM), for the others: at the highest dose activation, negative = inhibition, usual class: activators. hit rate 2.8% among 320,000. AID 485297; note: % of control where 0% means no effect; nearly all actives have a fitted effect of over 60% in size
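Rab9 promoter-driven luciferase in stably transfected Huh7 cells; 1500 cells/well rested 2 h, exposed to compound in DMSO for 24 h at 37 °C, 5% CO2. Luminescence read 10 min after adding luciferase reagent at ambient temperature.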
SMN2 splice up = enhancers of SMN2 splice variant expression; HEK293 SMN2-luciferase splicing reporter, luminescence, 30-36 h; AID 1458; hit rate 2.8% among 210,000; Potency, µM (doses to about 46.1 µM), inactives show at the top dose activity change, positive = activation, most hits filed as activators; note: % of control where 0% means no effect; nearly all actives have a fitted effect of over 55% in size
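HEK293 cells carry an SMN2 minigene-luciferase reporter in which exon 7 inclusion puts luciferase in frame. Cells were seeded at 2000 cells/well, attached for 10-12 hours, then exposed to compounds for 30-36 hours at 37C before ONE-Glo luminescence.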
FLuc modulator = counter-screen for miR-21 project: firefly luciferase inhibitors or activators; P08659; purified FLuc, Km substrates, luminescence inhibition; Potency, µM (top dose mostly 57.5 µM), for the others: top-dose activity change, negative = inhibition, usual class: inhibitors; hit rate 6.9% among 360,000; AID 588342;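 note: plate controls were vehicle for no effect and reference inhibitor for full effect; nearly all actives have a fitted effect of over 55% in size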
Target sequence (P08659 whole entry, looked up): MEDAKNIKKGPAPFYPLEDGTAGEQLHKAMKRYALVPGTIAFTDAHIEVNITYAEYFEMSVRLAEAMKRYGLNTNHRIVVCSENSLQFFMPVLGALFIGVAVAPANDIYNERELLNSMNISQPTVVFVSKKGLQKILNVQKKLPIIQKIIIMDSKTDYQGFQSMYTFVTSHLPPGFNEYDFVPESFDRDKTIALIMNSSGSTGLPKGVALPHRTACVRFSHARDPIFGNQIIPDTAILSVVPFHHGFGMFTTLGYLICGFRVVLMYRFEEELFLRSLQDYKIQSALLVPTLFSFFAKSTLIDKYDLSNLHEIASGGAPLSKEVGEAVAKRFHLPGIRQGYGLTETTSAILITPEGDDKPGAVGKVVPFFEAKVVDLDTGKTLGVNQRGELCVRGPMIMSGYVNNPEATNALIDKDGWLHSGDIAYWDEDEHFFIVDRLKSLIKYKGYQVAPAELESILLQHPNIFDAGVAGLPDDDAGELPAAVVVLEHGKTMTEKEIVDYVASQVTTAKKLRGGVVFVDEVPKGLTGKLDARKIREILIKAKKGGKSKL
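Purified P. pyralis luciferase (10nM final) with 10uM D-luciferin and 10uM ATP (Km levels) in 50mM Tris acetate pH 7.5, 10mM Mg acetate, 0.01% Tween-20, 0.05% BSA; qHTS 6-point titration, ~60 µM downward; luminescence read.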
NPC1 prom act = activators of NPC1 promoter; Potency, µM (titrated, usually from 9.22 µM), for inactives: top-dose activation, usual class: activators; Huh7 NPC1 promoter luciferase reporter, 24 h; hit rate 2.4% among 320,000; note: % of control where 0% means no effect; nearly all actives have a fitted effect of over 60% in size
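Luminescence from an NPC1 promoter-driven luciferase reporter in stably transfected Huh7 cells was measured after 24 h compound treatment at 37 °C, followed by 10 min ambient incubation with luciferase detection reagent.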
ELG1 DNA repair = inhibitors of ELG1-dependent DNA repair in HEK293T cells. Potency, µM (top dose mostly 46.1 µM), for inactives: at the highest dose activity change, negative = inhibition, usual class: inhibitors. AID 504467. HEK293T ELG1-luciferase reporter, luminescence, 16 h; DNA damage induced by 5-fluorouridine. hit rate 2.3% among 330,000; note: % is set by controls: 0 for no effect and ±100 for the full control effect; nearly all actives have a fitted effect of over 55% in size
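DMSO vehicle served as the neutral condition. Each well held 2,000 cells given 5-fluorouridine plus compound; after 16 hr at 37 °C/5% CO2, ONE-Glo was added and luciferase measured 30 min later.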
Active calls of the source: *; ? = inconclusive; · = no result shown; [ ] = another dose, or the depositor's remark. An excerpt weighted towards active compounds, which were near 9.2% of everything screened. Calls come from the whole dose curve; as a rule, active = well fitted curve in the direction sought with a large enough effect; inconclusive = small, poorly fitted or top-dose-only effect, or another doubt; inactive = no such curve, though single readings can be large; an effect the other way counts as inactive or inconclusive. Potency is the fitted concentration of half-maximal effect.

SMILES | ELG1 genotoxic | Rab9 promoter act | SMN2 splice up | FLuc modulator | NPC1 prom act | ELG1 DNA repair
c1ccc2c(Nc3nnc(-c4ccncc4)s3)cccc2c1 | 18% | ? | ? | 5.4µM* | ? | ?
Cc1cc(C)n(-c2ccc(C(=O)N3CC(C)OC(C)C3)cc2)n1 (centres undefined) | 0% | -1% | -1% | 0% | 6% | -7%
CCOC(=O)c1c(S(=O)(=O)N2CCCC(C(=O)Nc3cccc(CC)c3)C2)c(C)n(CC)c1C (centres undefined) | · | · | · | -13% | · | ·
COc1ccccc1NC(=O)c1csc2c1CCC(C)C2 (centres undefined) | 16% | 29% | · | ? | ? | 6%
COC(=O)NNC(=O)c1ccc(C)c(Br)c1 | 0% | 7% | 19% | 1% | -8% | 6%
C/C(=N\NC(=O)c1ccc(F)cc1)c1cccc(NC(=O)c2cccc(F)c2)c1 | -8% | 5% | · | -18% | 5% | -10%
CCOC(=O)c1c(C)[nH]c(C(=O)CN2C(=O)NC(CC)(c3ccccc3)C2=O)c1C (centres undefined) | -2% | 1% | -7% | -12% | 5% | 16µM*
CS(=O)(=O)c1ccccc1C(=O)Nc1nc2ccccc2[nH]1 | 1% | 2% | · | -3% | -4% | 6%
COc1ccc(OCCOC(=O)c2ccc(F)c(S(=O)(=O)N3CCOCC3)c2)cc1 | -1% | -2% | · | -3% | 0% | -22%
N/C(=N\OC(=O)C12CC3CC(CC(C3)C1)C2)c1ccccn1 | ? | 20% | 23% | 7.6µM* | 17% | ?
COc1cc(-c2nc3ccccn3c2/N=C/c2ccc(F)cc2)ccc1O | 6% | 16% | 3% | ? | 0% | 27%
CC(C)c1ccc(NC(=O)CCc2ccccc2)cc1 | ? | ? | · | 24µM* | 26% | ?
CCCCNC(=O)CCC1N=C2c3ccccc3N=C(SCC(=O)NCCc3ccc(OC)c(OC)c3)N2C1=O (centres undefined) | · | · | · | 2% | · | ·
CC(C)NC[C@@H](O)c1ccc(O)c2ncccc12 | · | · | -6%[9.22 µM] | · | · | ·
CC(=O)c1ccc(NC(=O)CSc2nccn2CCc2ccccc2)cc1 | ? | ? | 15% | 13µM* | ? | ?
COc1ccc(-c2nnc(-c3cccs3)o2)cc1OC | 14µM* | 3.2µM* | 154% | 8.5µM* | 2.8µM* | ?
O=C(CNS(=O)(=O)c1ccc(Br)cc1)N1CCN(Cc2ccccc2)CC1 | -8% | -1% | · | 1% | -2% | -7%
N#C/C(=C\c1ccc[nH]1)C(=O)Nc1ccccc1Cl | ? | ? | · | -16% | 0.71µM* | ?
CC(=O)CCOC1CCCCO1 (centres undefined) | · | · | -1% | · | · | ·
CCCCn1c(=O)[nH]c(=O)c2c1nc(-c1ccccc1OC(F)F)n2C | 0% | 2% | · | 1% | -6% | -26%
O=C(OCc1ccccc1F)c1ccc2c(c1)-c1ccccc1C2=O | ? | 2.2µM* | ? | ? | 2.2µM* | ?
O=C1CCS/C(=N\N=C\c2ccc(Cl)cc2Cl)N1 | ? | ? | · | 19µM* | ? | ?
CCN(CC)CCCNC(=O)c1cc(-c2ccc3c(c2)OCO3)on1 | 4% | 0% | · | -10% | 0% | ?
N/C(=N\OC(=O)c1ccccc1Br)c1cccc([N+](=O)[O-])c1 | 5.8µM* | 1.3µM* | · | 2.4µM* | 2.2µM* | ?
Cc1noc(C)c1CSCC(=O)N(C)CC(=O)Nc1ccccc1Br | 0% | -6% | · | 2% | -3% | -6%
SMILES | ELG1 genotoxic | Rab9 promoter act | SMN2 splice up | FLuc modulator | NPC1 prom act | ELG1 DNA repair
COc1ccc(CN2CCN(C(=O)C3CCN(S(=O)(=O)c4cccs4)CC3)CC2)c(OC)c1OC | -5% | -12% | -35% | -4% | -5% | 10µM*
O=C1CCCC/C1=C\Nc1ccccc1C(=O)O | 3% | 2% | -6% | -14% | -3% | -2%
N#Cc1ccsc1NC(=O)COc1ccc(-c2nnco2)cc1 | ? | ? | ? | 15µM* | ? | ?
CN(/N=C/c1ccncc1)c1cnc2ccccc2n1 | 2% | 4µM* | 11µM* | 4.8µM* | ? | ?
O=C(c1ccc(N2CCN(C(=O)c3ccc(F)cc3F)CC2)cc1)c1cccc(F)c1 | -7% | -2% | · | -1% | -5% | 15µM*
O=C(N1CCOCC1)N1CCN(c2nc(-c3ccccc3)cs2)CC1 | -5% | ? | 0% | 21µM* | 30% | 1%
CNC(=S)N/N=C/c1ccccc1Cl | 4% | 0% | 26% | 2% | -1% | ?
COc1ccc(N2CCN(C(=O)c3cc4c(s3)CCCCC4)CC2)cc1 | 0% | -1% | · | 17µM* | 3% | -2%
Nc1nonc1-c1nc2ccccc2[nH]1 | 0% | -3% | ? | -5% | -1% | ?
CCOc1ccc(-c2nnc(N)s2)cc1 | 11µM* | ? | 11µM* | 13µM* | ? | ?
O=C(Nc1sc2c(c1C(=O)O)CCC2)c1ccccc1Cl | -11% | -1% | · | ? | 0% | -7%
Cc1ccccc1C(=O)N1CCN(CCNC(=O)C(=O)Nc2ccc(Br)cc2)CC1 | -17% | -4% | · | -3% | -7% | 21µM*
CC(C)(C)OC(=O)NCCC(=O)N/N=C/c1ccc2nccnc2c1 | 0% | -3% | · | -6% | -3% | 2%
Cc1cccc(NCc2nc3ccccc3n2CCOc2ccccc2C)c1 | · | · | -41% | 1% | · | ·
Cn1c(=O)c(=O)n(C)c2cc(S(=O)(=O)N3CCCC3C(=O)Nc3ccccc3F)ccc21 (centres undefined) | 0% | -1% | 5% | -1% | -2% | 15%
COc1cccc(N2CCN(C(=O)c3cccc(NC(=O)c4nsc5ccccc45)c3)CC2)c1 | · | · | · | 1.9µM* | · | ·
O=c1c2c(-c3ccccc3)csc2nc2n1CCC2 | -1% | -3% | 8% | 3% | -4% | -5%
O=C(Nc1ccc(Cl)cn1)c1cc2ccccc2o1 | 0.82µM* | 1.8µM* | 7.9µM* | 1.9µM* | 3.5µM* | ?
c1cc2c(cc1NC1CCCCCC1)OCO2 | 4% | 10% | · | ? | -3% | ?
CCn1cc(Cl)c(C(=O)Nc2cc(C(=O)OC)cc(C(=O)OC)c2)n1 | 1% | 5% | -9% | 1% | 0% | ?
O=C(c1ccco1)N1CCN(Cc2cc(=O)c(OCc3ccc(F)cc3)co2)CC1 | 5% | -1% | · | 1% | -6% | 12%
CCNc1ccc(C(=O)N/N=C/c2c(C)nn(-c3ccccc3)c2N2CCCC2)cc1[N+](=O)[O-] | -7% | -3% | -13% | 4% | 1% | 21µM*
Cc1ccc(O)c(NC(=O)c2cc(-c3ccc(F)cc3)on2)c1 | 8% | 27% | ? | -13% | ? | ?
